Where a name gives a salt, the structure may show the parent alone. ± gives the standard deviation of the averaged measurements.
Legend:
[1] = tested on: MDA-MB-231; assay: cell viability relative to vehicle unstimulated control (fraction); higher = more viable cells; settings: pre-treatment time: 18 h then 24 h IFNg/TNF
[2] = tested on: MDA-MB-231; assay: kynurenine production, fold change vs DMSO IFNg/TNF control; higher = more kynurenine produced (less inhibition); settings: pre-treatment time: 18 h then 24 h IFNg/TNF
Outline: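 After trichloroacetic acid and p-dimethylaminobenzaldehyde treatment, supernatants were read at 492 nm, with 0–100 μM standards. These came from MDA-MB-231 cells (7 × 10^4/well, 96-well plates) pre-treated 18 h with natural products in 0.1% DMSO and then exposed 24 h to IFNγ (1 U/ml) and TNF (6.25 ng/ml) at 37°C. Values for kynurenine production are fold changes over same-plate cytokine-stimulated vehicle wells, averaged over duplicate plates in the first screening round.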
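Wherever cell viability relative to vehicle unstimulated control is given: viability of the cells left after supernatant collection, read with Deep Blue dye added for 4 h, as absorbance at 570 nm minus 600 nm.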

SMILES | cell viability [1] | kynurenine production [2]
CC(=O)OC1COC(OC2CCC34CC35CCC3(C)C(C6(C)CCC(C(C)(C)O)O6)C(O)CC3(C)C5CC(OC3OC(CO)C(O)C(O)C3O)C4C2(C)C)C(OC(C)=O)C1O (configuration not stated) [Isoastragaloside I] (compound dose: 10 uM) | 0.983 ± 0.0057 | 0.925 ± 0.059
C[C@@]12C[C@@]3(O)O[C@@H](O1)[C@]1(COC(=O)c4ccc(O)cc4)[C@@H]3C[C@]12O[C@@H]1O[C@H](CO)[C@@H](O)[C@H](O)[C@H]1O [Oxypaeoniflorin] (compound dose: 10 uM) | 1.05 ± 0.069 | 0.916 ± 0.082
C=C1CC[C@H]2C(=C)CC[C@H]3C(=C)C(=O)O[C@@H]3[C@@H]12 [Dehydrocostus Lactone] (compound dose: 10 uM) | 0.933 ± 0.08 | 0.398 ± 0.079
CC(=O)O[C@@H]1C[C@@]23C[C@@]24CC[C@H](O[C@@H]2OC[C@H](O)[C@H](O)[C@H]2O)C(C)(C)[C@@H]4CC[C@H]3[C@]2(C)[C@@H](O)[C@]34O[C@H](C[C@@H](C)[C@@H]3[C@@]12C)[C@@H](C(C)(C)O)O4 [Cimiracemoside D] (compound dose: 10 uM) | 1.02 ± 0.086 | 1.16 ± 0.22
CC1(C)O[C@H]2CC(=O)OC[C@]23[C@H]2CC[C@@]4(C)[C@H](c5ccoc5)OC(=O)[C@H]5O[C@]54[C@]2(C)C(=O)C[C@@H]13 [Limonin] (compound dose: 10 uM) | 0.9819 ± 0.0068 | 0.86 ± 0.3
C[C@@H]1CC[C@@]2(OC1)O[C@H]1C[C@H]3[C@@H]4CC=C5C[C@@H](O[C@@H]6O[C@H](CO)[C@@H](O)[C@H](O[C@@H]7O[C@H](CO)[C@@H](O)[C@H](O)[C@H]7O)[C@H]6O[C@@H]6O[C@@H](C)[C@H](O)[C@@H](O)[C@H]6O)CC[C@]5(C)[C@H]4CC[C@]3(C)[C@H]1[C@@H]2C [Gracillin] (compound dose: 10 uM) | 0.0777 ± 0.08 | 0.202 ± 0.016
CC(=O)OCC1=CO[C@@H](OC(=O)CC(C)C)[C@H]2C1=C[C@H](OC(=O)CC(C)C)[C@]21CO1 [Valepotriate] (compound dose: 10 uM) | 0.185 ± 0.028 | 0.321 ± 0.04
C=C(C)[C@@H]1CCC2=CC(=O)C[C@@H](C)[C@]2(C)C1 [Nootkatone] (compound dose: 10 uM) | 0.9333 ± 0.0022 | 0.932 ± 0.073
CC(C)C1=C[C@H]2[C@@H](CC[C@]2(C)O)[C@](C)(O)CC1 [Alismoxide] (compound dose: 10 uM) | 1.01 ± 0.018 | 0.714 ± 0.17
C[C@H]1[C@H](C)CC[C@]2(C(=O)O)CC[C@]3(C)C(=CC[C@@H]4[C@@]5(C)CC[C@H](O)C(C)(C)[C@@H]5CC[C@]43C)[C@H]12 [3-Epiursolic Acid] (compound dose: 10 uM) | 1.02 ± 0.045 | 0.649 ± 0.08
O=C(O)c1cncc(C(=O)O)c1 [3-5-pyridinedicarboxylic acid] (compound dose: 10 uM) | 1.04 ± 0.044 | 0.983 ± 0.025
CC(C)=CCC[C@](C)(O[C@@H]1O[C@H](CO[C@@H]2OC[C@H](O)[C@H](O)[C@H]2O)[C@@H](O)[C@H](O)[C@H]1O)[C@H]1CC[C@]2(C)[C@@H]1[C@H](O)C[C@@H]1[C@@]3(C)CC[C@H](O[C@@H]4O[C@H](CO)[C@@H](O)[C@H](O)[C@H]4O[C@@H]4O[C@H](CO)[C@@H](O)[C@H](O)[C@H]4O)C(C)(C)[C@@H]3CC[C@]12C [Ginsenoside Rb2] (compound dose: 10 uM) | 0.968 ± 0.04 | 0.88 ± 0.14
C[C@@H]1O[C@@H](O[C@H]2[C@H](O[C@H]3[C@H](O[C@H]4CC[C@]5(C)[C@H]6CC=C7[C@@H]8CC(C)(C)CC[C@]8(C(=O)O)CC[C@@]7(C)[C@]6(C)CC[C@H]5C4(C)C)OC[C@H](O)[C@@H]3O)O[C@H](CO)[C@@H](O)[C@@H]2O)[C@H](O)[C@H](O)[C@H]1O [Raddeanin A] (compound dose: 10 uM) | 0.0234 ± 0.033 | 0.116 ± 0.011
COC(=O)C1=CC[C@@]23CC[C@@H]([C@@](C)(/C=C/C=C(\C)C(=O)O)OC2=O)[C@@]3(OC(C)=O)CC1 [Pseudolaric Acid B] (compound dose: 10 uM) | 0.898 ± 0.035 | 0.62 ± 0.24
COC(=O)C1=CO[C@@H](O[C@@H]2O[C@H](CO)[C@@H](O)[C@H](O)[C@H]2O)[C@@H]2[C@H](C)O[C@@H](O)C[C@H]12 [Morroniside] (compound dose: 10 uM) | 1.015 ± 0.0011 | 1.22 ± 0.21
CC1(C)CC[C@]2(C(=O)O[C@@H]3O[C@H](CO)[C@@H](O)[C@H](O)[C@H]3O)CC[C@]3(C)C(=CC[C@@H]4[C@@]5(C)CC[C@H](O[C@@H]6O[C@H](C(=O)O)[C@@H](O)[C@H](O)[C@H]6O[C@@H]6O[C@H](CO)[C@@H](O)[C@H](O)[C@H]6O)C(C)(C)[C@@H]5CC[C@]43C)[C@@H]2C1 [Ginsenoside Ro] (compound dose: 10 uM) | 0.928 ± 0.091 | 1.05 ± 0.091

SMILES | cell viability [1] | kynurenine production [2]
COc1ccc2c3c1O[C@H]1C[C@@H](O)C=C[C@@]31CCN(C)C2 [Galantamine hydrobromide] (compound dose: 10 uM) | 1.04 | 0.792 ± 0.067
CC1(C)CC[C@]2(C(=O)O[C@@H]3O[C@H](CO)[C@@H](O)[C@H](O)[C@H]3O)CC[C@]3(C)C(=CC[C@@H]4[C@@]5(C)CC[C@H](O[C@@H]6O[C@H](C(=O)O)[C@@H](O[C@@H]7O[C@@H](CO)[C@H](O)[C@H]7O)[C@H](O)[C@H]6O)C(C)(C)[C@@H]5CC[C@]43C)[C@@H]2C1 [Araloside A] (compound dose: 10 uM) | 1.05 ± 0.032 | 1.31 ± 0.014
C[C@@H]1O[C@@H](O[C@H]2[C@H](OC(=O)[C@]34CCC(C)(C)C[C@H]3C3=CC[C@@H]5[C@@]6(C)C[C@H](O)[C@H](O[C@@H]7O[C@H](CO)[C@@H](O)[C@H](O[C@@H]8O[C@H](CO)[C@@H](O)[C@H](O)[C@H]8O)[C@H]7O)C(CO)(CO)[C@@H]6CC[C@@]5(C)[C@]3(C)C[C@H]4O)OC[C@H](O)[C@@H]2O)[C@H](O)[C@H](O)[C@H]1O[C@@H]1OC[C@@H](O)[C@H](O[C@@H]2OC[C@](O)(CO)[C@H]2O)[C@H]1O [Platycodin D2] (compound dose: 10 uM) | 0.7561 ± 0.0061 | 0.301 ± 0.043
CC(CC(=O)C[C@@H](C)[C@H]1CC(=O)[C@@]2(C)C3=C(C(=O)C[C@]12C)[C@@]1(C)CCC(=O)C(C)(C)[C@@H]1C[C@@H]3O)C(=O)O (some centres not stated) [Ganoderic acid D] (compound dose: 10 uM) | 0.916 ± 0.036 | 0.869 ± 0.11
C=C(C)[C@@H]1CC=C(C)C(=O)C1 [L(-)-carvone] (compound dose: 10 uM) | 0.965 ± 0.069 | 0.974 ± 0.049
CC(=O)O[C@H]1/C(CO)=C\C[C@H]2[C@@H](/C=C(/C)C(=O)[C@@]3(OC(C)=O)C[C@H](C)[C@H](OC(=O)c4ccccc4)[C@H]13)C2(C)C [Euphorbia factor L24] (compound dose: 10 uM) | 1.09 ± 0.022 | 0.911 ± 0.078
C/C=C(/C)C(=O)O[C@H]1C(C)=C[C@]23C(=O)[C@@H](C=C(CO)[C@@H](O)[C@]12O)[C@H]1[C@@H](C[C@H]3C)C1(C)C [Ingenol Mebutate] (compound dose: 10 uM) | 1.01 ± 0.026 | 0.691 ± 0.18
CC(=O)O[C@H]1C(=O)[C@@]2(C)[C@H]([C@H](OC(=O)c3ccccc3)[C@]3(O)C[C@H](OC(=O)[C@H](O)[C@@H](NC(=O)c4ccccc4)c4ccccc4)C(C)=C1C3(C)C)[C@]1(OC(C)=O)CO[C@@H]1C[C@@H]2O [Paclitaxel] (compound dose: 10 uM) | 0.827 ± 0.035 | 0.317 ± 0.017
C=C1C[C@@]23CC[C@H]4[C@@](C)(CCC[C@@]4(C)C(=O)O)[C@@H]2CC[C@]1(O)C3 [Steviol] (compound dose: 10 uM) | 1.1 ± 0.014 | 0.964 ± 0.38
CC(C)(O)[C@H]1CC[C@@](C)([C@H]2CC[C@]3(C)[C@@H]2[C@H](O)C[C@@H]2[C@@]4(C)CC[C@H](O)C(C)(C)[C@@H]4[C@@H](O[C@@H]4O[C@H](CO)[C@@H](O)[C@H](O)[C@H]4O)C[C@]23C)O1 [Pseudoginsenoside RT5] (compound dose: 10 uM) | 0.987 ± 0.016 | 0.865 ± 0.21
CC(C)=CCC[C@](C)(O[C@@H]1O[C@H](CO)[C@@H](O)[C@H](O)[C@H]1O)[C@H]1CC[C@]2(C)[C@@H]1[C@H](O)C[C@@H]1[C@@]3(C)CC[C@H](O[C@@H]4O[C@H](CO)[C@@H](O)[C@H](O)[C@H]4O[C@@H]4O[C@H](CO)[C@@H](O)[C@H](O)[C@H]4O)C(C)(C)[C@@H]3CC[C@]12C [Ginsenoside Rd] (compound dose: 10 uM) | 1 ± 0.022 | 0.778 ± 0.17
CO[C@H]1O[C@@H]2O[C@@]3(C)CC[C@H]4[C@H](C)CC[C@@H]([C@H]1C)[C@@]24OO3 [Artemether] (compound dose: 10 uM) | 1 ± 0.11 | 0.37 ± 0.12
C=C[C@H]1[C@H](O[C@@H]2O[C@H](CO)[C@@H](O)[C@H](O)[C@H]2O)OC=C2C(=O)OCC[C@]21O [Swertiamarin] (compound dose: 10 uM) | 0.9564 ± 0.0069 | 0.912 ± 0.14
C=C1CC[C@@H]2[C@](C)(COC(=O)CCC(=O)O)[C@H](OC(=O)CCC(=O)O)CC[C@@]2(C)[C@@H]1/C=C/C1=CCOC1=O [Kalii Dehydrographolidi Succinas] (compound dose: 2 uM) | 1.08 ± 0.13 | 1.2675 ± 0.00049
C[C@@]12CC[C@@H]3[C@@](CC[C@H]4[C@@]3(C)CCC[C@@]4(C)C(=O)O)(CC1=O)C2 [Isosteviol] (compound dose: 10 uM) | 1.02 ± 0.084 | 0.998 ± 0.055

— the supplement of paper PMC13094657
